Assay outcomes from PubChem BioAssay.
EWS-Fli inh: inhibitors of EWS/Fli oncoprotein transcriptional activity. A673 NR0B1-luciferase reporter, viability-normalised. inhibition, % at 12.6 µM. 0.67% of 350,000 active. AID 651661;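 active = mean inhibition of at least 50% after viability correction, with every replicate also passing that limit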;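 note: firefly luciferase signal divided by Alamar Blue viability fluorescence both relative to DMSO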
PAX8 inh HTS: inhibitors of PAX8 transcriptional activity in RMG-I cells; RMG-I TPO-luciferase reporter, SteadyGlo, 24 h; 1.2% of 360,000 active; inhibition, % at 12.6 µM;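 active = mean replicate inhibition at least 60% with every replicate also reaching 60%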;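 note: luciferase light reporting Pax8 driven TPO promoter activity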
PGC1a acetyl inh: PGC1a acetylation modulation, inhibitor mode. U2OS PGC1a acetylation, AlphaScreen anti-acetyl-lysine; with virally co-expressed GCN5 acetyltransferase. inhibition, % at 15.6 µM. 0.17% of 350,000 active. AID 651687;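 active = every replicate shows inhibition of at least 40%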
rRNA inh HTS: selective bacterial rRNA inhibition in E. coli; E. coli WT GFP vs humanized-ribosome RFP mutants, fluorescence, 24 h; stronger effect = lower value; DMSO median 0, no signal -100; GFP signal change (wild-type ribosome), % (no concentration beside the values); 1.6% of 350,000 active;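 active = significant combined selectivity score with lowered wild-type GFP, culture density cut under 30%, mutant RFP and density less affected; inactive = any of these conditions unmet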
LGR2 inh: blocks bursicon-induced cAMP signaling via Drosophila LGR2; HEK293 LGR2, CRE-luciferase, bursicon-stimulated, 4 h; inhibition, % at 9.99 µM; 0.35% of 380,000 active;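 active = drop in luminescence signal, shown as inhibition above about 50% in the replicate tests, limit read from the data, passing the limit was not always enough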;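 note: agonist challenge used bursicon conditioned medium at about half maximal strength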
SIRT5 block: sirtuin-5 (human) deacylase inhibition; Q9NXA8; Purified SirT5, succinyl-peptide AMC, trypsin-coupled fluorescence; inhibition, % at 15 µM; 1.1% of 330,000 active; AID 652115; in the data active = inhibition above about 15%
Target sequence (Q9NXA8 whole entry, looked up): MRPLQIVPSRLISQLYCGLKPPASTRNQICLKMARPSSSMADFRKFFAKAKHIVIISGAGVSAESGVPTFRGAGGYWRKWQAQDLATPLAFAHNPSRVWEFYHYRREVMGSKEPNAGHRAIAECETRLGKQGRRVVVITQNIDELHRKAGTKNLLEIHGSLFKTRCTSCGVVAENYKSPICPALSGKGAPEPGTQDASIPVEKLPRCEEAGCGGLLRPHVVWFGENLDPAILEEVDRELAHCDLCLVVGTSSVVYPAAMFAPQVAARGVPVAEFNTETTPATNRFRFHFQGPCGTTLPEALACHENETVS
Hits are given with their value; 0 = inactive; ? = inconclusive; - = not tested or not shown. Hits are enriched below; roughly 3.4% of the tested compounds scored in any of these assays.

SMILES	EWS-Fli inh	PAX8 inh HTS	PGC1a acetyl inh	rRNA inh HTS	LGR2 inh	SIRT5 block
O=C(NNc1ccc([N+](=O)[O-])cn1)Nc1ccc(N=Nc2ccccc2)cc1	0	0	0	-4.1	0	-
O=C1c2cccc(NCCCNCCO)c2C(=O)c2cccc(NCCCNCCO)c21	0	0	0	0	12	-
COc1cccc(-c2ccc([C@@H]3[C@H]4CN(C(=O)C5CCC5)CC(=O)N4[C@H]3CO)cc2)c1	0	0	0	0	0	0
Cn1cccc1-c1cc(C(=O)N/N=C/c2cc(Br)ccc2O)[nH]n1	0	74.4	-	0	0	0
COc1cc(-c2noc(C)c2/C=C/c2ccc(C(=O)O)cc2)cc(OC)c1OC	0	0	0	0	0	0
CN(C(=O)COC(=O)C1CCN(S(=O)(=O)c2c(Cl)cccc2Cl)CC1)C1CCS(=O)(=O)C1 (centres undefined)	0	113	0	0	0	0
C[C@@H]1CCCCO[C@@H](CN(C)S(=O)(=O)c2ccc(Cl)cc2)[C@@H](C)CN([C@H](C)CO)C(=O)c2cc(NS(=O)(=O)c3ccc(F)cc3)ccc2O1	0	0	0	0	0	15.1
CCOc1ccc(NC(=O)COC(=O)Cc2ccsc2)cc1	0	0	0	-	0	20
CCC(=O)N(C)C[C@@H]1Oc2cc(-c3cccc(F)c3)ccc2S(=O)(=O)N([C@@H](C)CO)C[C@H]1C	0	-	0	0	0	0
O=C(N[C@@H]1CC[C@@H](CC(=O)N2CCCCC2)O[C@@H]1CO)c1cccc(F)c1	0	0	0	0	0	0
c1ccc(-c2nc(-c3ccccn3)no2)cc1	-	-	0	-	87	-
CCONc1ncnc2nonc12	0	0	-	0	0	0
Cn1cc(CNCc2cn(C)nc2-c2ccc(C3CCCCC3)cc2)cn1	0	0	0	-20	0	0
CC(C)NC(=O)N1CCCCN2[C@H](CO)[C@@H](c3ccc(C#Cc4ccccc4F)cc3)[C@H]2C1	0	0	0	0	0	0
CCN1CCN(c2sc(S(=O)(=O)CC)nc2S(=O)(=O)c2ccc(C)cc2)CC1	0	0	-	0	0	-
CC(=O)c1ccc(Nc2cc(C)nc3c(C)cc(C)cc23)cc1	0	0	0	0	99	0
C[C@H](NC(=O)C[C@H]1C[C@H]2c3cc(NS(C)(=O)=O)ccc3O[C@H]2[C@H](CO)O1)c1ccccc1	0	0	0	0	0	0
O=C(O)c1ccc(Nc2nc3c(s2)CCCC3)cc1	67	67	0	0	?	0
CC(=C\C(=O)O)/C(=C/c1ccc(C)o1)C(=O)O	0	76.0	-	0	0	0
COc1ccccc1-c1cc2nc(-c3ccccc3)cc(N3CCN(C(=O)c4ccco4)CC3)n2n1	0	86	0	0	89	0
C[C@@H]1CN([C@H](C)CO)C(=O)c2cc(NS(=O)(=O)c3ccccc3)ccc2O[C@@H](C)CCCCO[C@@H]1CN(C)C(=O)c1ccncc1	0	0	0	0	0	0
CCCCCCCNC(=O)C1(CC2CC(c3cccc(Br)c3)=NO2)CCN(C(=O)C2(C)CC2)CC1 (centres undefined)	0	0	0	0	0	-
